Most compounds without a hit are left out; they make up all but 3% or so of the library.
KDM4E inh – inhibitors of human JMJD2E histone demethylase. B2RXH2. JMJD2E catalytic domain, FDH-coupled NADH fluorescence (FDH is formaldehyde dehydrogenase). Potency, µM (titrated, usually from 57.1 µM), usual class: inhibitors. actives 1.6% (n = 230,000). AID 2147; active = well fitted inhibition curve with a large enough effect, not every such curve was filed as active; inconclusive = small, poorly fitted or top-dose-only effect, or another doubt; inactive = no such curve, though single readings can be large or run the other way; also: nearly all actives have a fitted effect of over 50% in size
Target sequence (B2RXH2 1-337 limits assumed): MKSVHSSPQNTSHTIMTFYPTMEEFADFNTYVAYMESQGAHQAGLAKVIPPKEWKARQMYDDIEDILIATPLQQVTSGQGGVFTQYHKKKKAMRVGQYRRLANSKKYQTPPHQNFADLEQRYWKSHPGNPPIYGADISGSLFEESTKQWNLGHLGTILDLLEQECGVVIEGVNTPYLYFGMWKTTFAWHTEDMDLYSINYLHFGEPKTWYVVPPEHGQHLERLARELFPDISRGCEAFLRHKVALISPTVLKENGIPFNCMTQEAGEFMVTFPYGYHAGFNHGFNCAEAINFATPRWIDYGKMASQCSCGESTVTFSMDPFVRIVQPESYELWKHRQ
Coupling enz – coupling enzyme interference in Giardia aldolase counter-screen | coupling enzyme system counterscreen, AmpLite Red fluorescence | activity change, negative = inhibition, % at 58.2 µM, hits read low | actives 0.67% (n = 290,000) | AID 2472; in the data active = activity change below about -30%
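Activity here indicates interference with the coupling reaction, not aldolase inhibition. Compounds at 57.5 uM final met coupling enzymes for 10 min at RT; substrate and AmpLite Red detection followed, with a 525/598 nm fluorescence read after 20 min.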
Tau ThT inhib – tau fibrillization inhibition (ThT binding); AID 1460; P10636; actives 2.1% (n = 270,000); recombinant tau K18 P301L, heparin-induced fibrillization, ThT fluorescence; Potency, µM (top dose mostly 57.4 µM), hits mostly inhibitors; also: nearly all actives have a fitted effect of over 55% in size
Target sequence (P10636 561-689 P618L limits assumed): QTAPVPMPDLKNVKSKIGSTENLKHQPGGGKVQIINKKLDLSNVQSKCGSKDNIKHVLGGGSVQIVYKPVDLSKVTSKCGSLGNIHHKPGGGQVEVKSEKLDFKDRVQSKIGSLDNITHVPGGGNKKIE
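Heparin-induced fibrillization of the P301L-mutant K18 repeat-domain fragment of human tau was followed by ThT binding in quantitative high-throughput format.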
Tau fibril FP – blocks human tau fibril formation measured by polarization; K18 P301L tau heparin fibrillization, Alexa594 FP, 6 h; Potency, µM (titrated, usually from 57.7 µM), actives largely listed as inhibitors; actives 0.39% (n = 280,000); also: nearly all actives have a fitted effect of over 55% in size
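FP of Alexa 594-tau after heparin (20 uM) induction. Substrate: human K18 P301L, 15 uM unlabeled, 0.24 uM labeled. Buffer 100 mM sodium acetate pH 7. 6 hr, 37 C.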
Tau fluor counter – counter-screen for tau fibril formation inhibitors | tau K18 P301L Alexa594 fluorescence, heparin fibrillization | Potency, µM (titrated, usually from 57.7 µM) | actives 0.93% (n = 280,000) | AID 1463; also: nearly all actives have a fitted effect of over 55% in size
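Human tau K18 P301L (15 uM unlabeled, 0.24 uM Alexa 594-labeled) in 100 mM sodium acetate pH 7 with 20 uM heparin, 6 hr at 37 C. ThT 30 uM added, 1 hr ambient; Alexa 594 FP and total fluorescence read at 555/632 nm.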
Of the large screens only hits and unclear results are named; the others gave an inactive call; ! = repeats disagree; [ ] = another dose, or the depositor's remark. Unless noted, calls follow the shape of the dose curve; as a rule, active = well fitted curve in the direction sought with a large enough effect; inconclusive = small, poorly fitted or top-dose-only effect, or another doubt; inactive = no such curve, though single readings can be large; an effect the other way counts as inactive or inconclusive.

COc1ccc(Nc2nc(-c3ccc4c(c3)NC(=O)CO4)cs2)cc1	Tau ThT inhib 7.94µM, Tau fluor counter 12.6µM[quencher]
O=C(Nc1ccc(Cl)cc1Cl)NC1CCN(S(=O)(=O)c2ccc(F)cc2)CC1	Tau fibril FP 25.1µM, Tau fluor counter inconclusive (no result: Tau ThT inhib)
COc1cc(/C=N\Nc2nc3ccccc3[nH]2)cc(OC)c1OC	Tau ThT inhib inconclusive
Fc1ccc(C2NCCn3cccc32)cc1 (configuration not stated)	KDM4E inh 20µM, Tau ThT inhib inconclusive
Oc1nc(Nc2ccc(F)cc2)sc1/C=C1\C=Nc2ccccc21	Tau ThT inhib 4.5µM, Tau fluor counter 7.1µM[quencher]
O=C(N/N=C/c1cc2c3c(c1O)CCCN3CCC2)c1ccccc1O	KDM4E inh 32µM, Tau ThT inhib 13µM, Tau fluor counter 11µM[quencher]
COc1cc(/C=C2\SC(=S)N(NC(=O)c3ccccc3O)C2=O)ccc1O	none (no result: KDM4E inh, Tau ThT inhib, Tau fibril FP, Tau fluor counter)
O=C(Nc1cccc(S(=O)(=O)N2CCCCC2)c1)Nc1ccc(Cl)cc1Cl	Tau fibril FP 14.1µM, Tau fluor counter inconclusive
Cc1ccc2cc(NC(=O)c3ccccc3C)ccc2n1	none (no result: KDM4E inh, Tau ThT inhib, Tau fibril FP, Tau fluor counter)
COc1ccc2nc(Nc3ccc4c(c3)OCO4)sc2c1	Tau ThT inhib inconclusive, Tau fluor counter inconclusive
CCOC(=O)c1c(C)nc2c(c1-c1cc(OC)ccc1OC)C(=O)c1ccccc1-2	none
O=C(CN1CCOCC1)N/N=C/c1cc2ccccc2nc1Cl	none
Cc1cc(C)n(CCC(=O)N/N=C/c2ccccc2O)n1	none
CCc1ccc(-n2nc(CO)c(C(=O)NCCCCc3ccccc3)n2)cc1	none (no result: KDM4E inh, Coupling enz)
Cc1ccc(S(=O)(=O)N[C@@H]2COC(=O)C/C=C\[C@H](C)COC(=O)N[C@@H](C)C(=O)C/C=C\[C@H]2C)cc1	none (no result: KDM4E inh)
S=C(c1ccc(-c2ccc(Br)cc2)o1)N1CCOCC1	none (no result: Tau ThT inhib)
O=c1cc(-c2cc(O)c(O)c(O)c2)oc2cc(O)cc(O)c12	KDM4E inh 10µM, Tau ThT inhib 7.9µM, Tau fluor counter 16µM[quencher]
CCCCCCC(=O)Nc1nc(C)c(-c2csc(Nc3cc(OC)ccc3OC)n2)s1	Tau ThT inhib inconclusive, Tau fibril FP inconclusive, Tau fluor counter inconclusive
CCOc1ccc(-c2cn3c(n2)sc2cc(C(=O)NCCc4ccc(OC)c(OC)c4)ccc23)cc1	Tau ThT inhib inconclusive (no result: KDM4E inh, Coupling enz)
COc1ccccc1NC(=O)c1sc2nc(-c3cc4cc(Cl)ccc4oc3=O)[nH]c(=O)c2c1C	none (no result: KDM4E inh, Coupling enz)
Nc1nc(Cl)nc2c1ncn2C1OC(CO)C(O)C1F (configuration not stated)	none (no result: KDM4E inh, Tau ThT inhib, Tau fibril FP, Tau fluor counter)
COc1ccc(OCCNc2cc(N3CCOCC3)ccc2[N+](=O)[O-])cc1	Tau ThT inhib 5.01µM, Tau fluor counter inconclusive
O=c1[nH]c2ccccc2nc1/C=C/c1ccc(O)cc1	KDM4E inh 16µM, Tau ThT inhib inconclusive, Tau fluor counter inconclusive
COc1cc2c(c(OC)c1OC)C(c1ccc(O)cc1)CC(=O)O2 (configuration not stated)	Coupling enz -32.4 (no result: KDM4E inh)
CNCCCCCCCCSc1nc(C(C)C)ccc1C(=O)c1cccs1	KDM4E inh inconclusive, Tau ThT inhib inconclusive
COc1ccccc1Nc1nc(NCc2ccco2)c2ccccc2n1	KDM4E inh inconclusive, Tau ThT inhib inconclusive, Tau fibril FP inconclusive, Tau fluor counter 22µM[quencher]
c1ccc(N2CCN(c3nc(NCc4ccco4)c4ccccc4n3)CC2)cc1	KDM4E inh inconclusive, Tau ThT inhib inconclusive, Tau fluor counter 25µM[quencher]
Cc1ccc(Cn2c(C)c(CNCCCc3ccccc3)c(C(=O)O)c2C)cc1	none (no result: KDM4E inh, Coupling enz)
CSCC[C@@H]1NC(=O)[C@@H](NC(=O)[C@H](CCCNC(=N)N)NC(=O)[C@H](CC(C)C)NC(=O)[C@H](CCSC)NC(=O)[C@H](CC(=O)O)NC(=O)[C@H](Cc2ccccc2)NC(=O)[C@@H](N)CC(=O)O)CSSC[C@@H](C(=O)N[C@@H](Cc2c[nH]c3ccccc23)C(=O)N[C@@H](CCC(N)=O)C(=O)N[C@H](C(=O)O)C(C)C)NC(=O)[C@@H]2CCCN2C(=O)[C@H](CCCNC(=N)N)NC(=O)[C@H](Cc2ccc(O)cc2)NC(=O)[C@H](C(C)C)NC(=O)[C@H](CCCNC(=N)N)NC(=O)CNC(=O)[C@H](CC(C)C)NC1=O	none (no result: KDM4E inh, Tau ThT inhib, Tau fibril FP, Tau fluor counter)
O=C(CS)Nc1ccc2ccccc2c1	Tau ThT inhib 25µM, Tau fibril FP inconclusive, Tau fluor counter inconclusive

Source: PubChem BioAssay
